# Measurements published in PubChem BioAssay (Tox21).
# The source made the active and inactive calls. The call rests on the fitted dose curve; in most records, active means well fitted curve in the direction sought with a large enough effect in the repeat runs; inconclusive means weak or mixed curves; inactive means flat fitted curve, though single readings scatter.
# Experiment: qHTS assay to test for compound auto fluorescence at 460 nm (blue) in HepG2 cell free culture (AID 720685)
# Details: Cell-free culture medium, blue autofluorescence 405/460 nm; series mostly up to 91.3 µM
# From the text: U.S. Tox21 Program National Center for Advancing Translational Sciences [NCATS] NIH Chemical Genomics Center [NCGC] U.S. Environmental Protection Agency [EPA] National Institutes of Environmental Health Sciences [NIEHS] National Toxicology Program [NTP] U.S. Food and Drug Administration [FDA] Tox21 Assay Overview: Compound auto fluorescence often interferes with screening of the compound library against various biological targets and signaling pathways. Some of these compounds may have fluorophoric properties. Such properties may interfere with the assay outputs resulting in false positives and/or negatives. To decrease such complications and ensure the compound activities are relevant in terms of biological response, the Tox21 10K compound library was screened for auto fluorescence. From the fluorophores used as reporter signals in our screening assays, the auto fluorescence equivalencies of compounds against three fluorophores have been evaluated: Triamterene, Fluorescein and Rose Bengal sodium for blue, green and red fluorescence, respectively. The fluorescence intensities were measured using Excitation/Emission wavelengths at 405/460nm, 485/535nm and 540/590nm for blue, green and red labels, respectively. This assay includes the blue fluorescence data.
# Tox21 Assay Protocol Summary: 5 uL of culture medium (MEM containing 10% FBS) per well was dispensed into black wall/clear bottom 1536-well plates using a Multidrop Combi Dispenser (ThermoFisher Scientific, Waltham, MA). After 23 nL compound or DMSO vehicle was transferred into assay plate by a pintool work station (Kalypsys, San Diego, CA), fluorescence intensities in the assay plates were measured by an Envision (PerkinElmer, Shelton, CT) plate reader using three labels for measuring blue, green and red fluorescence at […] 460, 535 and 590nm respectively.
# On the % scale 0 is the no-effect control and ±100 the full control effect.
SMILES,outcome,"fluorescence, % of fluorescent control"
O=CC1CC=CCC1 (stereo not given),inactive,
C=C(C)C(=O)OCC,inactive,
COc1ccc(-c2nc3ccc(C4=NNC(=O)CC4C)cc3[nH]2)cc1 (stereo not given),inactive,
CC(C)OC(=O)C(C)N(C(=O)c1ccccc1)c1ccc(F)c(Cl)c1 (stereo not given),inactive,
CCCCCCCCCc1ccc(OCCOCCO)cc1,inactive,
CC(=O)c1cccc([N+](=O)[O-])c1,inactive,
CCn1cc(C(=O)O)c(=O)c2cnc(N3CCNCC3)nc21,,0.0041% [at 18.6 µM] (inactive)
C1CCCNCCC1,inactive,
Nc1ccc(N)c2c1C(=O)c1ccccc1C2=O,inactive,
O=C(O)CNCC(=O)O,,-0.156% [at 3.72 µM] (inactive)
CCCCCCCCCOS(=O)(=O)O,inactive,
O=C(O)C(S)C(S)C(=O)O (stereo not given),inactive,
Nc1ccccc1S(=O)(=O)c1ccccc1,inactive,
O=C(CS)Nc1ccccc1,inactive,
Brc1c2ccccc2cc2ccccc12,inactive,
Cn1c(=O)cc(Oc2ccc(F)cc2F)c2cnc(NCC(C)(C)O)nc21,inactive,
CC(COCCO)OCCO (stereo not given),inactive,
CCOc1ccc(N)c([N+](=O)[O-])c1,inactive,
c1ccc(CNCCNCc2ccccc2)cc1,inactive,
CCCCCCCCCCCCCCCCOS(=O)(=O)O,inactive,

SMILES,outcome,"fluorescence, % of fluorescent control"
ClCCOCCOCCCl,inactive,
O=C(O)C1(C(=O)Nc2ccc(Cl)cc2Cl)CC1,inactive,
COC(=O)c1ccc(I)cc1S(=O)(=O)NC(=O)Nc1nc(C)nc(OC)n1,inactive,
Cc1cc(N)c2cc(NC(=O)Nc3ccc4nc(C)cc(N)c4c3)ccc2n1,inactive,
C[Si](C)(CCCN)O[Si](C)(C)CCCN,inactive,
CCCCOC(=O)CCCCCCCC(=O)OCCCC,inactive,
NCCCN1CCOCC1,inactive,
C=CC(=O)OCCOCCOCCOCCOC(=O)C=C,inactive,
CC1OC(=O)C(C)OC1=O (stereo not given),inactive,
CCOC(=O)C1=C[C@]2(CC)CCCN3CCc4c(n1c1ccccc41)[C@@H]32,inactive,
CCO[Si](CCCCl)(OCC)OCC,inactive,
COc1ccc(C(=O)N2CCN(CC(=O)N3CCOCC3)CC2)cc1,inactive,
CCCCC,inactive,
O=S(=O)(Oc1ccc(Cl)cc1)c1ccccc1,inactive,
C=CC1CC2C=CC1C2 (stereo not given),inactive,
C[C@H](CCC(=O)O)[C@H]1CC[C@H]2[C@@H]3CC[C@@H]4C[C@H](O)CC[C@]4(C)[C@H]3C[C@H](O)[C@]12C,inactive,
C=C1[C@H]2CC[C@@H]3[C@H]2C(C)(C)CCC[C@]13C,inactive,
CC1=CC=C(C(C)C)CC1,inactive,
O=C1OC(CN2CCOCC2)CN1/N=C/c1ccc([N+](=O)[O-])o1 (stereo not given),,-0.135% [at 18.6 µM] (inactive)
OCCNCc1ccccc1,inactive,
